The text below walks through data of PubChem BioAssay (EPA / NIEHS).

Active and inactive are the calls of the source. Rule for the calls: active = hit-call score of the fitted dose curve at least 0.9, where 1 is the maximum; inactive = score below 0.9.

This assay can be described thus: CCTE_Shafer_MEA_acute_burst_number: CCTE's Neural Acute Assay for Single-Electrode Bursts, Shafer Lab (AID 2284013). As for the experimental part:
CCTE_Shafer_MEA_acute assay is conducted using Axion Biosystems 48 well microelectrode array (MEA) plates and Maestro recording system. Each well of the MEA plate contains a grid of 16 microelectrodes embedded in the culture surface. Electrically active cells, such as neurons, can be cultured over the electrodes, and electrical activity in these cells can be recorded extracellularly. The spontaneous firing of neurons is captured from each electrode on a microsecond timescale providing both temporally and spatially precise data. […] The CCTE_Shafer_MEA_acute assay uses primary cultures of rat cortical neurons. As these cultures mature over time, neural networks develop functional activity and form cohesive networks in which electrical activity can be highly coordinated. Baseline 40-minute recordings are made on days post-plating 13 or 15, followed by a secondary 40-minute recording after chemical exposure.CCTE_Shafer_MEA_acute_burst_number is a component of the CCTE_Shafer_MEA_acute assay. It measures the total number of single-electrode bursts (temporally-clustered groups of action potential firing) during a recording in a microelectrode array (MEA) using Axion Biosystems Maestro 768 channel amplifier with the AxIS adaptive spike detector. The recordings before and after chemical treatment are used to calculate a percent change in the burst number in each well.Data from the assay component CCTE_Shafer_MEA_acute_burst_number was analyzed into 1 assay endpoint. This assay endpoint, CCTE_Shafer_MEA_acute_burst_number, was analyzed in the negative analysis fitting direction relative to DMSO as the negative control and baseline of activity. Using a type of functional reporter, gain or loss-of-signal activity can be used to understand electrical activity.
Spontaneous activity in the cortical cultures was recorded using an Axion Biosystems Maestro 768 channel amplifier and Axion Integrated Studios (AxIS) v1.8 (or later) software. The amplifier recorded from all channels simultaneously (gain = 1200 x; sampling rate = 12.5 kHz/channel): raw signals were filtered with a Butterworth band-pass filter (300-5000 Hz), which filters out slower local field potentials leaving only fast potentials, i.e., "spikes", arising from extracellular currents associated with action potentials (Pine 2006; Wheeler and Nam 2011). On-line spike detection of filtered signals was conducted with the AxIS adaptive spike detector, using a threshold of 8x the root mean squared (rms) noise on each channel. Any electrodes with rms noise levels greater than 5 uV were grounded (e.g., no data were recorded). Once grounded, an electrode was grounded for the duration of the experiment. All recordings were conducted at 37 C. Wells were deemed usable if on the day of the exposure >/= 10 electrodes were active (defined as >/= 5 spikes/min). On DIV 13 or 15, a minimum of three wells from one cortical culture preparation were treated with each compound (0.03-40 uM). Prior to recording baseline activity, each mwMEA plate was placed in the Maestro at 37 C and allowed to sit for 20 min while firing rates stabilized. Baseline activity (40 min) was recorded before the addition of each compound. An additional 40 min of spontaneous activity was recorded in the presence of each compound. Changes in network parameters relative to baseline were assessed following compound treatment.
Consider `CC1(C)[C@H](C(=O)O[C@H](C#N)c2cccc(Oc3ccccc3)c2)[C@@H]1/C=C(\Cl)C(F)(F)F`, for which the molecule was called inactive.
For the molecule `Cc1ccccc1OP(=O)(Oc1ccccc1C)Oc1ccccc1C`, the molecule was called inactive.
In the case of `CC(C)(C)c1ccccc1O`, the outcome was inactive.
Take `CN(C)C(=S)S`: the molecule was called inactive.
Usually AC50 stands for the concentration at which the activity in the assay is half-maximal. With `CCCCOC(=O)COC(=O)c1ccccc1C(=O)OCCCC`, the AC50 is 10.5 nM (active).
On to `N#Cc1cccnc1`, for which the call was inactive.
As for `Clc1cccc(Cl)c1Cl`, the molecule was called inactive.
For `CCCCCCCCCCCCc1cccc(S(=O)(=O)O)c1`, the result was inactive.
`CC(C)[C@@H](Nc1ccc(C(F)(F)F)cc1Cl)C(=O)OC(C#N)c1cccc(Oc2ccccc2)c1` (stereo not given in full): the outcome was inactive.
On to `Cc1cc(C(F)(C(F)(F)F)C(F)(F)F)ccc1NC(=O)c1cccc(I)c1C(=O)NC(C)(C)CS(C)(=O)=O`, for which the AC50 was 1390 nM (active).
Take `Oc1cc(Cl)c(Cl)cc1Cl`: the call was inactive.
Consider `CS(=O)(=O)c1ccc(C(=O)C2C(=O)CCCC2=O)c(Cl)c1COCC(F)(F)F`, for which the molecule was called inactive.
Consider `O=C(Cc1ccccc1)OCCc1ccccc1`, for which the molecule was classed as inactive.
`OCCCCO`: the call was inactive.
Turning to `Oc1ccc(Cc2ccc(O)cc2)cc1`, the AC50 was 3 nM (active).
